# PubChem BioAssay (EPA / NIEHS)
# Records with an inconclusive call do not appear. The source holds several records for some structures; these can differ, active in one and inactive in another. Active and inactive are the calls of the source. Rule for the calls, unless noted: active = hit-call score of the fitted dose curve at least 0.9, where 1 is the maximum; inconclusive = response in the unintended direction; inactive = score below 0.9.
# Tests used:
# [1] = tested on: rat Norepinephrine Transporter (NET), gene 83511; test: NVS_TR_rNET: NovaScreen (NVS) Transporter Assay for rat Norepinephrine Transporter (NET) (AID 2283373)
# Summary of the method: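 Competitive radioligand displacement at the rat NET using forebrain membrane preparations, 1 h incubation, filter-based scintillation readout. Primary testing in duplicate at a single 25 uM concentration; confirmed actives retested across concentrations.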
# [2] = target: human Dopamine Transporter (DAT), SLC6A3 (gene 6531) (UniProt Q01959); test: NVS_TR_hDAT: NovaScreen (NVS) Transporter Assay for human Dopamine Transporter (DAT) (AID 2283374);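 note: activity means loss of bound radioligand signal relative to DMSO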
# Summary of the method: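 Duplicate single-point screening at 25 uM preceded concentration-series follow-up of actives. Binding was measured by competitive displacement of a radioligand from DAT protein, filter-counted by scintillation 1 h after dosing. Decrease relative to DMSO taken as activity.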
# [3] = target: human Norepinephrine Transporter (NET), SLC6A2 (gene 6530) (UniProt P23975); test: NVS_TR_hNET: NovaScreen (NVS) Transporter Assay for human Norepinephrine Transporter (NET) (AID 2283377);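 note: cell-free membrane protein extracted from CHO cells expressing human NET; displacement of radioligand from human NET seen as loss of scintillation signal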
# Summary of the method: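 Single-concentration duplicate screen at 25 uM, then concentration-response for actives; displacement of specific radioligand from human NET in CHO membrane extracts, filter-based scintillation detection at 1 h relative to DMSO.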
# [4] = target: Estrogen receptor (Homo sapiens) (UniProt P03372); test: OT_ERa_GFPERaERE_0480: Odyssey Thera (OT) 8-hour HeLa Transcription Induction Assay for Estrogen Receptor (AID 2283381; active = hit-call score of the fitted dose curve at least 0.9, where 1 is the maximum; inactive = score below 0.9)
# Summary of the method: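 Fluorescence microscopy with high-content image analysis measures ERE-driven GFP induction in HeLa cells at 8 h post-dose. Increases fitted against DMSO baseline.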
# [5] = target: Estrogen receptor (Homo sapiens) (UniProt P03372); test: OT_ERa_GFPERaERE_0120: Odyssey Thera (OT) 2-hour HeLa Transcription Induction Assay for Estrogen Receptor (AID 2283382)
# Summary of the method: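 Fluorescence-microscopy images of the GFP-ERα/ERE reporter, scored by high-content image algorithms, give the readout. HeLa exposure lasted 2 h, and only signal increase over DMSO was fitted.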
# [6] = target: Bile acid receptor (Homo sapiens) (UniProt Q96RI1); test: OT_FXR_FXRSRC1_1440: Odyssey Thera (OT) 24-hour HEK293T Protein-Complementation Assay for Farnesoid X receptor/SRC-1 Co-activator (AID 2283384)
# Summary of the method: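 Protein-fragment complementation: FXR and SRC-1 fused to reporter fragments that reassemble on interaction, read by fluorescence intensity. Human HEK293T cells measured 24 h post-dose; positive-direction fit versus DMSO.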
# [7] = target: Retinoic acid receptor RXR-alpha (Homo sapiens) (UniProt P19793); test: OT_NURR1_NURR1RXRa_0480: Odyssey Thera (OT) 8-hour HEK293T Protein Complementation Assay for Nurr1/retinoid X receptor (RXR) (AID 2283385)
# Summary of the method: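 Interaction of Nurr1 with RXRα read as reconstituted reporter fluorescence in a HEK293T fragment-complementation system, 8 h post-treatment; increase over DMSO baseline analysed.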
# [8] = target: Peroxisome proliferator-activated receptor gamma (Homo sapiens) (UniProt P37231); test: OT_PPARg_PPARgSRC1_0480: Odyssey Thera (OT) 8-hour Protein-Complementation Assay for Peroxisome Proliferator-activated Receptor Gamma / SRC-1 Co-activator (AID 2283387)
# Summary of the method: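 Split-YFP (IFP1/IFP2) PPARg/SRC-1 reporter, HEK293T, 37 °C, 5% CO2; 8 h compound; formaldehyde fix + Draq5; high-content imaging, N/C ratio, ≥350 cells/image, positive direction vs DMSO.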
# [9] = target: Peroxisome proliferator-activated receptor gamma (Homo sapiens) (UniProt P37231); test: OT_PPARg_PPARgSRC1_1440: Odyssey Thera (OT) 24-hour Protein-Complementation Assay for Peroxisome Proliferator-activated Receptor Gamma/ SRC-1 Co-activator (AID 2283388)
# Summary of the method: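 HEK293T transiently transfected with PPARg/SRC-1 split-Venus YFP fusions 48 h before dosing, then treated 24 h at 37C. Fixed cells imaged; nuclear/cytoplasmic 488 nm fluorescence ratio, gain of signal versus DMSO.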
# [10] = CEETOX_H295R_11DCORT: CeeTox H295R High-throughput Steroidogenesis Assay for 11-Deoxycortisol (11DCORT) (AID 2283432; active = hit-call score of the fitted dose curve at least 0.9, where 1 is the maximum; inactive = score below 0.9); conditions: actives raise or lower the signal
# Summary of the method: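 Steroidogenesis in human H295R cells: 48 h chemical exposure after forskolin priming, 11-deoxycortisol measured by LC-MS/MS.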
# [11] = CEETOX_H295R_OHPREG: CeeTox H295R High-throughput Steroidogenesis Assay for OH-Pregnenolone (OHPREG) (AID 2283434; active = hit-call score of the fitted dose curve at least 0.9, where 1 is the maximum; inactive = score below 0.9); conditions: actives raise or lower the signal
# Summary of the method: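 Secreted 17alpha-hydroxypregnenolone measured by HPLC-MS/MS after liquid-liquid extraction. Human adrenal H295R cells received 48 h forskolin (10 uM) stimulation before 48 h chemical exposure at 0.1% final DMSO; MTT viability in same wells; bidirectional fit against DMSO.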
# [12] = CEETOX_H295R_OHPROG: CeeTox H295R High-throughput Steroidogenesis Assay for OH-Progesterone (OHPROG) (AID 2283435; active = hit-call score of the fitted dose curve at least 0.9, where 1 is the maximum; inactive = score below 0.9;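 for AC50: 17alpha-hydroxyprogesterone secreted into medium measured by HPLC-MS/MS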); conditions: actives raise or lower the signal
# Summary of the method: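 Medium steroid levels read by LC-MS/MS after 48 h chemical treatment (0.1% DMSO) of human adrenal H295R cells that had been forskolin-primed (10 uM, 48 h). Gain or loss fitted against DMSO; MTT cytotoxicity checked per well.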
# [13] = CEETOX_H295R_CORTISOL: CeeTox H295R High-throughput Steroidogenesis Assay for Cortisol (AID 2283438; active = hit-call score of the fitted dose curve at least 0.9, where 1 is the maximum; inactive = score below 0.9;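 note: cortisol secreted into medium quantified by LC-MS/MS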); conditions: actives raise or lower the signal
# Summary of the method: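 Cortisol measured by HPLC-MS/MS after MTBE extraction of medium from H295R cells exposed 48 h to chemical (0.1% DMSO), following 48 h prestimulation with 10 uM forskolin. Viability assessed by MTT in the same wells.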
# [14] = target: mouse Estrogen Receptor alpha (Era), Esr1 (gene 13982) (UniProt P19785); test: NVS_NR_mERa: NovaScreen (NVS) Nuclear Receptor Binding Assay for mouse Estrogen Receptor alpha (Era) (AID 2283378);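 note: hit means loss of bound radioligand signal relative to DMSO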
# Summary of the method: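 Cell-free radioligand competitive displacement binding, read by filter-based scintillation counting 18 h after dosing. Primary screen run in duplicate at 25 uM, actives retested in concentration series; loss of signal versus DMSO.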
# [15] = target: Estrogen receptor beta (Homo sapiens) (UniProt Q92731); test: OT_ER_ERbERb_1440: Odyssey Thera (OT) 24-hour HEK293T Protein-Complementation Assay for Estrogen Receptor-beta/-beta Homodimer (AID 2283380);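 note: fluorescence gain from ER beta LBD homodimer complementation read by laser scanning cytometry; scored as signal increase over DMSO baseline for both agonists and antagonists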
# Summary of the method: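 Fluorescence increase, nuclear for agonists or whole-cell for antagonists, relative to DMSO vehicle, quantified by laser scanning cytometer after fixation and Draq5 staining. Readout from 24 h treatment of HEK293T cells carrying complementation-paired ER beta LBD (aa 310-547).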
# [16] = target: Bile acid receptor (Homo sapiens) (UniProt Q96RI1); test: OT_FXR_FXRSRC1_0480: Odyssey Thera (OT) 8-hour HEK293T Protein-Complementation Assay for Farnesoid X receptor/SRC-1 Co-activator (AID 2283383)
# Summary of the method: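 Binding of FXR to coactivator SRC-1 was read as fluorescence from a reconstituted split reporter in HEK293T cells, 8 h after chemical addition. Only increases in signal versus DMSO were fit.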
# [17] = target: rat Serotonin Transporter (SERT), Slc6a4 (gene 25553) (UniProt P31652); test: NVS_TR_rSERT: NovaScreen (NVS) Transporter Assay for rat Serotonin Transporter (SERT) (AID 2283375)
# Summary of the method: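 Rat forebrain membranes; radioligand displacement at SERT read by filter-based scintillation counting, 1 h after dosing. Screened in duplicate at 25 uM, actives then run in concentration series; loss of signal versus DMSO baseline.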
# [18] = target: Agonist Androgen Response Element (ARE), AR (gene 367) (UniProt P10275); test: OT_AR_ARELUC_AG_1440: Odyssey Thera (OT) 24-hour CHO-K1 Luciferase Assay for Agonist Androgen Response Element (ARE) (AID 2283379)
# Summary of the method: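 Readout: luciferase bioluminescence from CHO-K1 ARE-luc cells, measured 24 h post-dosing; agonism = increased mean luminescence vs DMSO controls, fitted in positive direction.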
# [19] = target: Retinoic acid receptor RXR-alpha (Homo sapiens) (UniProt P19793); test: OT_NURR1_NURR1RXRa_1440: Odyssey Thera (OT) 24-hour HEK293T Protein Complementation Assay for Nurr1/retinoid X receptor (RXR) (AID 2283386)
# Summary of the method: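 Gain in fluorescence, fitted relative to DMSO, reflects Nurr1–RXRα association in HEK293T cells after 24 h dosing. Bait and prey are each linked to a reporter-protein fragment that reassembles on interaction.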
# Sequence of Bile acid receptor (Homo sapiens) (Q96RI1 whole entry, looked up, the tested form may be a part): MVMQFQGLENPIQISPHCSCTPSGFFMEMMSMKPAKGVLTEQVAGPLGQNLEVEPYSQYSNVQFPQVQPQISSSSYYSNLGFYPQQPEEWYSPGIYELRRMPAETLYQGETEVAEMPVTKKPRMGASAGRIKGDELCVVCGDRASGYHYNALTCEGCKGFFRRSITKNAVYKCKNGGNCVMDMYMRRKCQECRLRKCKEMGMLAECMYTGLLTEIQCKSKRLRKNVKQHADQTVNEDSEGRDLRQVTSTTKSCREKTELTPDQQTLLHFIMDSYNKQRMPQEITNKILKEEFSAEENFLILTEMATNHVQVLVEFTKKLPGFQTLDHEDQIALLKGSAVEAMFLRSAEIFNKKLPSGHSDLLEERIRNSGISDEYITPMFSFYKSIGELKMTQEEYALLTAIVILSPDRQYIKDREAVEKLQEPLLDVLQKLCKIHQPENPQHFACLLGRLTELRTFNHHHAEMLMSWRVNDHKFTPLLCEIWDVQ
# Sequence of Estrogen receptor (Homo sapiens) (P03372 whole entry, looked up): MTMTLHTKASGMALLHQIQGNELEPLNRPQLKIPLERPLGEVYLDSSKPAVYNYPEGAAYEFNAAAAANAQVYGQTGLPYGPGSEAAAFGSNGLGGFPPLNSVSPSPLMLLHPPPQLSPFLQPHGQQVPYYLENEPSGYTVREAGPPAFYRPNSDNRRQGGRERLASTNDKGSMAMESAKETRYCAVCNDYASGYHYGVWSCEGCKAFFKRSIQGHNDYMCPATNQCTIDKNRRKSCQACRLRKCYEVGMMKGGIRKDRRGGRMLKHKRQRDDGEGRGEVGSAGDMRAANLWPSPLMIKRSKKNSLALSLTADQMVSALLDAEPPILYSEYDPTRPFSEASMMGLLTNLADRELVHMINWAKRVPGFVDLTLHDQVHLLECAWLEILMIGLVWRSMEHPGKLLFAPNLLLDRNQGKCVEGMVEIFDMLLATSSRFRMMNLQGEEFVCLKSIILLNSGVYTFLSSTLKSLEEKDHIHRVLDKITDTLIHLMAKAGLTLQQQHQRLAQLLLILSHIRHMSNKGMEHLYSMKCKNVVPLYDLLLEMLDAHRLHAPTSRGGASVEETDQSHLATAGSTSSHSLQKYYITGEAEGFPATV
# Sequence of Retinoic acid receptor RXR-alpha (Homo sapiens) (P19793 whole entry, looked up, the tested form may be a part): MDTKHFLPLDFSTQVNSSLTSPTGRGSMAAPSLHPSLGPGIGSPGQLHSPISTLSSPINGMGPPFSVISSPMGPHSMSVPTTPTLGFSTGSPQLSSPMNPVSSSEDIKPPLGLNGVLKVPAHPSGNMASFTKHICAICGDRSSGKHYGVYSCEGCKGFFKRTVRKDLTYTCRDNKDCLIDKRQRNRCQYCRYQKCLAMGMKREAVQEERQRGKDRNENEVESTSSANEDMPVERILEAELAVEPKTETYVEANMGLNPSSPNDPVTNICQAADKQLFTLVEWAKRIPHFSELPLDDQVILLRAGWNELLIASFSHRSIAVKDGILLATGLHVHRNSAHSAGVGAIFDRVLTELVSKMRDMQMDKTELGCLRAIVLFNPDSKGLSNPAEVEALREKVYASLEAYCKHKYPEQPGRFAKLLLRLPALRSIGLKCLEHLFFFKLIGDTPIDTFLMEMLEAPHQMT
# Sequence of Peroxisome proliferator-activated receptor gamma (Homo sapiens) (P37231 whole entry, looked up, the tested form may be a part): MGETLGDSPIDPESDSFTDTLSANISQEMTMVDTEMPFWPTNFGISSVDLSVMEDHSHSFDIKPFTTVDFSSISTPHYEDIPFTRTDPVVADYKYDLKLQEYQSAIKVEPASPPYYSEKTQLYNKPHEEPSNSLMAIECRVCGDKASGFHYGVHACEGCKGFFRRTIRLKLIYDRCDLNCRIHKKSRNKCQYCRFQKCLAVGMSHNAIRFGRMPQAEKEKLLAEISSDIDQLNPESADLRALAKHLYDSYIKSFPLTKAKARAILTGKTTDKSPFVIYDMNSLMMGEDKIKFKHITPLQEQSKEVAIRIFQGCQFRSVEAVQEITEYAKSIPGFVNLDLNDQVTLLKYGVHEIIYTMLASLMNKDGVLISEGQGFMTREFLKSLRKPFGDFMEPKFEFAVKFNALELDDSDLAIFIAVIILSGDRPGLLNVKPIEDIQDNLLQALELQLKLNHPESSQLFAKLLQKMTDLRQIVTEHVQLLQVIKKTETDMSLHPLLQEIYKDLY
# Sequence of mouse Estrogen Receptor alpha (Era), Esr1 (gene 13982) (P19785 whole entry, looked up): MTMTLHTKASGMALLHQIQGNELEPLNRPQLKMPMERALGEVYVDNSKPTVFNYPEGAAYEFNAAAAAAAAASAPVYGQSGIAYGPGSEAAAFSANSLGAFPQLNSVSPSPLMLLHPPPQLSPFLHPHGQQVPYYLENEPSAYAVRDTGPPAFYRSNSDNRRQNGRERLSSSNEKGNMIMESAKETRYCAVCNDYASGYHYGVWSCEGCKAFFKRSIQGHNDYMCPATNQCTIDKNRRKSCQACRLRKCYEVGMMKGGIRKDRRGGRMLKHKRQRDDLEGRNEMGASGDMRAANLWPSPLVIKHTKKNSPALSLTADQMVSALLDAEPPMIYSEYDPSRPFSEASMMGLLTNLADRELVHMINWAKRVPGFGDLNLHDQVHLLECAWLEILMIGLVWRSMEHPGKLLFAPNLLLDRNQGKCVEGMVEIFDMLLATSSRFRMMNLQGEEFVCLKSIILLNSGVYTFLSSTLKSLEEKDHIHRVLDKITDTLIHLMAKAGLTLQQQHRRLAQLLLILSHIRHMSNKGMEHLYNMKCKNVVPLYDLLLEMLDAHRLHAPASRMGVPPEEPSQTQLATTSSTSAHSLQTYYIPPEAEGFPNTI
# Sequence of human Dopamine Transporter (DAT), SLC6A3 (gene 6531) (Q01959 whole entry, looked up): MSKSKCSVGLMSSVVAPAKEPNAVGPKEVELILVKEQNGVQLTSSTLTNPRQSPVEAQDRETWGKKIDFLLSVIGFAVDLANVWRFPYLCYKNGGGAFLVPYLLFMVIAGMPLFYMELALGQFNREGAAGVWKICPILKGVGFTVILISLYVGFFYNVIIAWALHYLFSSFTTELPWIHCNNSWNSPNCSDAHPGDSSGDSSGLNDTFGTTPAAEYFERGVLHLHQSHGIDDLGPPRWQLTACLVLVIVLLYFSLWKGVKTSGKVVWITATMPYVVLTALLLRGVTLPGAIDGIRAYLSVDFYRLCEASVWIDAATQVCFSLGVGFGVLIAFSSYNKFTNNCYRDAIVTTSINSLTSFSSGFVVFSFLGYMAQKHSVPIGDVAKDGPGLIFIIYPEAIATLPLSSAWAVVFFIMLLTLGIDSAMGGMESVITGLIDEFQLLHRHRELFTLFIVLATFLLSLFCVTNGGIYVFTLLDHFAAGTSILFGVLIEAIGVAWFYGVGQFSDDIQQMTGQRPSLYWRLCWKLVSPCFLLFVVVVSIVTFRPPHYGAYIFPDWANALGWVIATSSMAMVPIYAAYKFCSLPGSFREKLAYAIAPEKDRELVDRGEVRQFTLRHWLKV
# Sequence of human Norepinephrine Transporter (NET), SLC6A2 (gene 6530) (P23975 whole entry, looked up): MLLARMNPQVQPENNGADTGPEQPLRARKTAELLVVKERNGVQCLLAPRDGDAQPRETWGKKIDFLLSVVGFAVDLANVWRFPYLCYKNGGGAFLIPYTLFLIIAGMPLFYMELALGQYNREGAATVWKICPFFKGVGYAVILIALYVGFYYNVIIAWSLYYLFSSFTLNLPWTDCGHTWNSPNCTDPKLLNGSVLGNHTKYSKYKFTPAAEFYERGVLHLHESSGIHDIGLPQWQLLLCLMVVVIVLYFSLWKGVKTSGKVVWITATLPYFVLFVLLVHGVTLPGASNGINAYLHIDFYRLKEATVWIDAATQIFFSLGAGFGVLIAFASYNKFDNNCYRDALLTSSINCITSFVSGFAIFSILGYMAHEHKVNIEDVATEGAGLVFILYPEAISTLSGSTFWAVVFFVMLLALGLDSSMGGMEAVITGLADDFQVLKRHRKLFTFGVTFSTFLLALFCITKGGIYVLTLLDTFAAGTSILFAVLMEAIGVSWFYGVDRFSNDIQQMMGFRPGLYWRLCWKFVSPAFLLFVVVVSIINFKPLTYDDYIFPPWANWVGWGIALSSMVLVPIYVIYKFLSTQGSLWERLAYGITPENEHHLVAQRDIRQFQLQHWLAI
# Sequence of Estrogen receptor beta (Homo sapiens) (Q92731 whole entry, looked up, the tested form may be a part): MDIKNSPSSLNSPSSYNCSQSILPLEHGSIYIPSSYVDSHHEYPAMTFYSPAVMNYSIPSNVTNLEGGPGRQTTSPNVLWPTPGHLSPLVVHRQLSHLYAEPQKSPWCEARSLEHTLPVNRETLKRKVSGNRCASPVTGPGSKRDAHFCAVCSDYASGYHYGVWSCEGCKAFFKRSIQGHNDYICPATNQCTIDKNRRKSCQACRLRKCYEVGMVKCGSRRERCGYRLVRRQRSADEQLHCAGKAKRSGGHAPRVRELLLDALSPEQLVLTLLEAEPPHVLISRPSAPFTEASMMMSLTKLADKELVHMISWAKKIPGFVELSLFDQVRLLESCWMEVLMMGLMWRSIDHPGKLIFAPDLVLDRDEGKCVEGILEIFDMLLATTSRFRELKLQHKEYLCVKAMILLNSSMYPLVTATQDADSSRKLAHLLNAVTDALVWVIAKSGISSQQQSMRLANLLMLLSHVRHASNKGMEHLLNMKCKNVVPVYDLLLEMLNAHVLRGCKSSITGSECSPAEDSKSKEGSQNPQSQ
smiles,measurement,setting,value
Clc1cc(Cl)c2c(c1)N=C1CCCCCN1C2,AC50,[1],4.16 µM (active)
same,AC50,[2],4.92 µM (active)
same,AC50,[3],3.55 µM (active)
same,outcome,[4],inactive
same,outcome,[5],inactive
same,outcome,[6],inactive
same,outcome,[7],inactive
same,outcome,[8],inactive
same,outcome,[9],inactive
same,outcome,[10],inactive
same,outcome,[11],inactive
same,outcome,[12],inactive
same,outcome,[13],inactive
CCCCCCCCCCCO,outcome,[14],inactive
same,outcome,[15],inactive
same,outcome,[4],inactive
same,outcome,[5],inactive
same,outcome,[16],inactive
same,outcome,[6],inactive
same,outcome,[7],inactive
same,outcome,[8],inactive
same,outcome,[9],inactive
CN(C)c1ccc(C(=C2C=CC(=[N+](C)C)C=C2)c2ccc(N(C)C)cc2)cc1,AC50,[2],4.25 µM (active)
same,AC50,[17],7.04 µM (active)
same,AC50,[3],4.79 µM (active)
same,outcome,[18],inactive
same,outcome,[15],inactive
same,outcome,[4],inactive
same,outcome,[5],inactive
same,outcome,[8],inactive
same,outcome,[9],inactive
CCCCCCCCOC(=O)c1cc(O)c(O)c(O)c1,AC50,[2],19.9 µM (active)
same,AC50,[3],5.24 µM (active)
same,AC50,[14],11.3 µM (active)
same,AC50,[15],11.6 µM (active)
same,AC50,[4],50 µM (active)
same,AC50,[5],3.33 µM (active)
same,AC50,[16],63.6 µM (active)
same,outcome,[7],inactive
same,AC50,[19],68.5 µM (active)
same,outcome,[19],inactive
same,outcome,[8],inactive
same,outcome,[9],inactive
same,outcome,[10],inactive
same,outcome,[11],inactive
same,outcome,[12],inactive
same,outcome,[13],inactive
O=C=NCCCCCCN=C=O,AC50,[2],16.3 µM (active)
same,outcome,[15],inactive
same,outcome,[4],inactive
same,outcome,[5],inactive
same,outcome,[6],inactive
same,outcome,[7],inactive
same,outcome,[8],inactive
same,outcome,[9],inactive
CCCCCCCCCCCC[N+](C)(C)C,AC50,[2],10.5 µM (active)
same,AC50,[17],13.7 µM (active)
same,AC50,[3],7.96 µM (active)
same,outcome,[15],inactive
same,outcome,[8],inactive
same,outcome,[9],inactive
same,outcome,[10],inactive
same,outcome,[11],inactive
same,outcome,[12],inactive
same,outcome,[13],inactive
CC(C)(C)c1cc(/C=C2\SC(N)=NC2=O)cc(C(C)(C)C)c1O,outcome,[14],inactive
same,outcome,[15],inactive
same,outcome,[4],inactive
same,outcome,[5],inactive
same,AC50,[6],50 µM (active)
same,outcome,[7],inactive
same,outcome,[19],inactive
same,AC50,[8],77.1 µM (active)
same,outcome,[8],inactive
same,AC50,[9],66 µM (active)
same,outcome,[9],inactive
same,outcome,[10],inactive
same,outcome,[11],inactive
same,AC50,[12],0.67 µM (active)
same,outcome,[13],inactive
